From PubChem BioAssay (Tox21) come the findings set out here.

The structures appear in SMILES notation. Where “and” joins values, the source holds several entries; their conditions need not be identical. Equal values may be shown once. Inconclusive results are not listed. Entries that show only a call come without a potency. Some structures have more than one record in an assay (separate samples or runs), and their calls can disagree. Calls of active or inactive are those of the source. Calls come from the whole dose curve; as a rule, active = well fitted activation curve with a large enough effect in the repeat runs; inconclusive = weak or mixed curves; inactive = no such curve, though single readings can be large or run the other way.
Potency is the fitted concentration of half-maximal effect.

This experiment deals with Nuclear receptor subfamily 1 group I member 2 (Homo sapiens) (UniProt O75469). The experiment is described as follows: Human pregnane X receptor (PXR) small molecule agonists, qHTS assay (AID 1346982). Note: nearly all actives have a fitted effect of over 35% in size. Conditions: PXR-Luc HepG2, CYP3A4 luciferase reporter, 24 h; series mostly up to 92.4 µM. From the text: National Center for Advancing Translational Sciences [NCATS]
Chain of Nuclear receptor subfamily 1 group I member 2 (Homo sapiens) (O75469 whole entry, looked up): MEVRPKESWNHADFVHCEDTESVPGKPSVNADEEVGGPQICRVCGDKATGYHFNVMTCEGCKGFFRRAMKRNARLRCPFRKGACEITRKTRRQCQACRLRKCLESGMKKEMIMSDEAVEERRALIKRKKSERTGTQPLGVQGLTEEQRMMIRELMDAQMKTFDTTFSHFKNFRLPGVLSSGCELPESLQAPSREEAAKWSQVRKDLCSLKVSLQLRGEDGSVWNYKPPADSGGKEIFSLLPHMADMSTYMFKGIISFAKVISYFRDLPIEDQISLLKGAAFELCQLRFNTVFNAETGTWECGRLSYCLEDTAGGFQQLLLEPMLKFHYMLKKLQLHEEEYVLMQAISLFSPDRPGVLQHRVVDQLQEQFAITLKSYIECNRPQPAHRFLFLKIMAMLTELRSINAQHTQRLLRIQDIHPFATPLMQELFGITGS
NIH Chemical Genomics Center [NCGC]
U.S. Environmental Protection Agency [EPA]
National Institutes of Environmental Health Sciences [NIEHS]
National Toxicology Program [NTP]
The human pregnane X receptor (hPXR) regulates the expression of several drug metabolizing enzymes and induction of these proteins is a major mechanism for developing drug resistance in cancer. One such key enzyme catalyzing the drug metabolism is cytochrome P450 3A4 (CYP3A4). Changes in CYP3A4 expression affect drug metabolism, thereby reducing the therapeutic efficacy and altering toxicological response to a drug and which finally causes adverse drug interaction. To screen Tox21 libraries for compounds that activate hPXR-mediated CYP3A4 gene expression, PXR-Luc HepG2 cells were used.
PXR-Luc HepG2 cells were dispensed at 2,000 per well in 5uL of assay medium containing 5% charcoal-stripped FBS into white solid bottom 1536-well plates (Corning Life Sciences, Corning, NY) using a Multidrop Combi (Thermo Scientific, Waltham, MA) dispenser. The assay plates were incubated at 37 C and 5% CO2 for 5hr, and then 23nL of compounds dissolved in DMSO and positive control were transferred using a Pintool station (Wako, San Diego, CA). The assay plates were incubated at 37C and 5% CO2 for 24hr. For luciferase read, 4uL of ONE-Glo reagent (Promega Corporation, Madison, WI) was added to each well of the assay plates using Flying Reagent Dispenser (FRD, Aurora Discovery, San Diego, CA) and incubated the assay plates at room temperature for 30min. The luminescence signal was quantified using a ViewLux plate reader (Perkin Elmer, Shelton, CT).
Take `CCn1cc(C(=O)O)c(=O)c2cc(F)c(N3CCNC(C)C3)c(F)c21` (stereo not given): the Potency entry is “inactive”. As for `BrC1CCC(Br)C(Br)CCC(Br)C(Br)CCC1Br` (stereo not given), the Potency was 54.3 µM (active) and 46.1 µM (active). In the case of `O=S(=O)(O)c1ccc2nc(-c3ccccc3)[nH]c2c1`, the Potency entry was “inactive”. On to `Oc1ccc(Cl)cc1Cc1cc(Cl)ccc1O`, for which the Potency was 22.1 µM (active) and 27.3 µM (active). In the case of `C=C(C)C1CC=C(C)C(OC(C)=O)C1` (stereo not given), the Potency entry is “inactive”. On to `CCCCCC(=O)O[C@]1(C(C)=O)CC[C@H]2[C@@H]3CCC4=CC(=O)CC[C@]4(C)[C@H]3CC[C@@]21C`, for which the Potency is 9.62 µM (active) and 11.9 µM (active). Take `Cc1cc(Cc2cc(C)cc(C(C)(C)C)c2O)c(O)c(C(C)(C)C)c1`: the Potency was 24.5 µM (active) and 386 nM (active).

`Nc1cc(S(=O)(=O)O)cc2cc(S(=O)(=O)O)cc(O)c12`: the Potency result is “inactive”.

`Clc1ccc2c(c1)C(N1CCNCC1)=Nc1ccccc1O2`: the Potency entry is “inactive”. Regarding `CCC[C@H](N[C@@H](C)C(=O)N1[C@H](C(=O)O)C[C@@H]2CCCC[C@@H]21)C(=O)OCC`, the Potency result is “inactive”. As to `CC(=O)Nc1ccc(C(=O)CCl)cc1`, the Potency is 21.8 µM (active) and 24.3 µM (active). The result for `CC(=O)O[C@]1(C(C)=O)CC[C@H]2[C@@H]3C[C@H](C)C4=CC(=O)CC[C@]4(C)[C@H]3CC[C@@]21C` reads 5.44 µM (active); that for `CCc1ccc(C(c2ccc(CC)cc2)C(Cl)Cl)cc1`, 31.1 µM (active) and 24.3 µM (active). Take `O=C(Nc1ccccc1SSc1ccccc1NC(=O)c1ccccc1)c1ccccc1`: the Potency was 48.8 µM (active) and 30.6 µM (active). Turning to `CN(C)c1ccc(C(=C2C=CC(=[N+](C)C)C=C2)c2ccccc2)cc1`, the Potency is 1.72 µM (active) and 2.11 µM (active) and 1.33 µM (active). For the molecule `CCCNC(C)C(=O)Nc1ccccc1C` (stereo not given), the Potency result was “inactive”. Regarding `O=C(OCc1ccccc1)c1ccc(O)cc1`, the Potency result was “inactive”. With `CC(=O)OCCOCCOCCOC(C)=O`, the Potency entry was “inactive”. As for `O=Cc1ccc(Cl)cc1`, the Potency result was “inactive”.

On to `NC(N)=NC(=O)Cc1c(Cl)cccc1Cl`, for which the Potency entry was “inactive”. Take `Cc1ccc(S(=O)(=O)Oc2ccc(N=Nc3ccc(-c4ccc(N=Nc5c(O)ccc6cc(S(=O)(=O)O)cc(S(=O)(=O)O)c56)c(C)c4)cc3C)cc2)cc1`: the Potency was 6.89 µM (active) and inactive. Regarding `C=CC(=O)OCCCCCCOC(=O)C=C`, the Potency result is “inactive”. As to `CC(C)CCOCc1ccccc1`, the Potency result is “inactive”. On to `O=C(O)c1cc(Cl)cc(Cl)c1`, for which the Potency entry was “inactive”. In the case of `OCCN1CCNCC1`, the Potency result is “inactive”. Consider `CC1=C(C=O)C(C)(C)CC=C1`, for which the Potency result is “inactive”.

For the molecule `CCN(CC)c1ccc2c(C)cc(=O)oc2c1`, the Potency was 54.9 µM (active) and 48.6 µM (active). Consider `COc1nc(C)nc(Cl)c1NC1=NCCN1`, for which the Potency result is “inactive”. `c1ccc2c(c1)-c1cccc3c1c-2cc1ccccc13`: the Potency is 29.9 µM (active) and 21.7 µM (active). Regarding `Nc1nc2ccccc2[nH]1`, the Potency result was “inactive”.

`Cc1occc(=O)c1OC(=O)C(C)C`: the Potency entry was “inactive”.

With `CC(C)(C)c1ccccc1`, the Potency result is “inactive”. For `O=C(Cl)c1cccc(C(=O)Cl)c1`, the Potency result is “inactive”. In the case of `C#CC(C)(CC)OC(=O)c1ccccc1C(=O)O` (stereo not given), the Potency entry is “inactive”. Regarding `Cc1cccc([N+](=O)[O-])c1C(=O)O`, the Potency entry is “inactive”. With `Cc1cccc(O)c1C` the entry was “inactive”; with `CC(=O)CC(=O)Nc1ccc2[nH]c(=O)[nH]c2c1`, “inactive”; with `CC(C)C(=O)c1c(C(C)C)nn2ccccc12`, 26.6 µM (active). Take `CC[C@H]1CN2CCc3cc(OC)c(OC)cc3[C@@H]2C[C@@H]1C[C@H]1NCCc2cc(OC)c(OC)cc21`: the Potency is 19.4 nM (active) and 8.4 nM (active). On to `Cc1cc(OCCOCC[N+](C)(C)Cc2ccccc2)ccc1C(C)(C)CC(C)(C)C`, for which the Potency result was “inactive”.
